From PubChem BioAssay (NCI)
The panel holds about 79,000 compounds, 15% with a hit somewhere; the sample as a whole holds those more often. The source made the active and inactive calls. Rule as the data show it: active = growth inhibition above about 70%; inactive = the rest.

Experiments:
[1] = NCI Yeast Anticancer Drug Screen. Data for the rad52 strain (AID 147);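 also: 0% = growth of vehicle-treated control cultures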; conditions: S. cerevisiae rad52 mutant growth inhibition, hits give high values
Procedure, shortened: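 Genetically altered yeast (DNA damage repair defect) treated with compound; inhibition calculated relative to vehicle.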

[2] = NCI Yeast Anticancer Drug Screen. Data for the wt1 strain (AID 149);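 also: 0% = growth of vehicle-treated wt1 cultures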; conditions: S. cerevisiae wt1 strain (SPY 50644) growth inhibition, hits give high values
Procedure, shortened: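 Using yeast strain wt1, compound-induced growth inhibition was determined against vehicle-treated cultures.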

[3] = NCI Yeast Anticancer Drug Screen. Data for the mgt1 strain (AID 153); conditions: S. cerevisiae mgt1 mutant growth inhibition, hits give high values
Procedure, shortened: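 Read-out: yeast growth inhibition vs vehicle control. Strain mgt1, drawn from a panel altered in DNA damage repair or cell cycle control.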

[4] = NCI Yeast Anticancer Drug Screen. Data for the rad50 strain (AID 155);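 also: 0% = growth of vehicle-only cultures of the same strain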; conditions: S. cerevisiae rad50 strain growth inhibition, hits give high values
Procedure, shortened: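 Relative growth inhibition (compound vs vehicle) was measured in yeast with a defined repair-gene alteration.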

[5] = NCI Yeast Anticancer Drug Screen. Data for the mec2-1 strain (AID 157); conditions: S. cerevisiae mec2-1 strain, hits give high values
Procedure, shortened: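 Cells of the genetically defined mec2-1 yeast strain are incubated with test compound. Inhibition of growth is calculated against vehicle-treated controls.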

[6] = NCI Yeast Anticancer Drug Screen. Data for the rad14 strain (AID 159);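 also: 0% = growth of vehicle-treated control cultures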; conditions: S. cerevisiae rad14 strain growth inhibition, hits give high values
Procedure, shortened: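 Screen for anticancer potential: a yeast strain altered in DNA damage repair is grown with compound, and reduced growth is quantified against vehicle controls.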

[7] = NCI Yeast Anticancer Drug Screen. Data for the sgs1 mgt1 strain (AID 161);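 also: 0% = growth of cultures given vehicle only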; conditions: S. cerevisiae sgs1 mgt1 strain, hits give high values
Procedure, shortened: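 Test agents were incubated with a DNA-repair-mutant yeast strain. Growth was then read and compared against vehicle-treated controls.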

[8] = NCI Yeast Anticancer Drug Screen. Data for the CLN2oe strain (AID 163);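 also: 0% = growth of vehicle-only control cultures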; conditions: S. cerevisiae CLN2oe strain, hits give high values
Procedure, shortened: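 Strain altered in cell-cycle control, incubated with compound; growth compared to solvent-treated controls.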

[9] = NCI Yeast Anticancer Drug Screen. Data for the cln2 rad14 strain (AID 165);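 also: 0% = growth equal to vehicle treated cultures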; conditions: S. cerevisiae cln2 rad14 strain, hits give high values
Procedure, shortened: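 The screen exposed genetically defined yeast (cln2 rad14) to test compounds and scored growth inhibition relative to vehicle-treated controls.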

[10] = NCI Yeast Anticancer Drug Screen. Data for the bub3 strain (AID 167); conditions: S. cerevisiae bub3 mutant strain, hits give high values
Procedure, shortened: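 Screening used yeast with an engineered genetic alteration affecting cell cycle control. Compound-exposed cultures were compared with vehicle cultures, and reduced growth was taken as inhibition.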

[11] = NCI Yeast Anticancer Drug Screen. Data for the wt2 strain (AID 169);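 also: 0% = growth of vehicle-treated yeast cultures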; conditions: S. cerevisiae wt2 strain growth inhibition, hits give high values
Procedure, shortened: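 Steps: yeast strain treated with compound; growth recorded; inhibition calculated relative to cultures given vehicle alone.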

[12] = NCI Yeast Anticancer Drug Screen. Data for the mlh1 strain (AID 171);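 also: 0% = growth of vehicle-treated control cultures of the same strain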; conditions: S. cerevisiae mlh1 strain growth inhibition, hits give high values
Procedure, shortened: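 Yeast screen: mutant strain plus compound, growth scored against vehicle control wells.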

[13] = NCI Yeast Anticancer Drug Screen. Data for the sgs1 strain (AID 173);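 also: 0% = growth of vehicle-only control cultures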; conditions: S. cerevisiae sgs1 mutant, hits give high values
Procedure, shortened: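 Inhibition of yeast growth served as the measure. The mutant strain was treated with each compound, and growth was normalised to cultures receiving vehicle alone.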

[14] = NCI Yeast Anticancer Drug Screen. Data for the mlh1 rad18 strain (AID 175); conditions: S. cerevisiae mlh1 rad18 strain growth inhibition, hits give high values
Procedure, shortened: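 Compound-treated yeast growth, normalised to vehicle controls. Strain bears defined DNA repair mutations.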

[15] = NCI Yeast Anticancer Drug Screen. Data for the rad18 strain (AID 177); conditions: S. cerevisiae rad18 mutant growth inhibition, hits give high values
Procedure, shortened: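 Inhibition values reflect reduced yeast growth compared with vehicle-treated controls, using a strain engineered with a DNA damage repair defect.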

[16] = at 5.0 µM (retest, dose inferred, filed as 0.5)
[17] = at 50.0 µM (retest, dose inferred, filed as 5.0)

Measured: growth inhibition

OCC(O)C(O)CO (stereo not drawn) (tested in a mixture with another compound)
active: [4]; [17] 82%
inactive: [1]; at 1.2 µM -2% | [1]; at 3.7 µM -3% | [1]; at 11.0 µM -1% | [1]; at 33.0 µM -4% | [1]; at 100.0 µM 8% | [2]; at 1.2 µM -4% | [2]; at 3.7 µM -4% | [2]; at 11.0 µM -5% | [2]; at 33.0 µM -2% | [2]; at 100.0 µM 0% | [3]; at 1.2 µM 0% | [3]; at 3.7 µM -2% | [3]; at 11.0 µM -1% | [3]; at 33.0 µM 5% | [3]; at 100.0 µM 0% | [4]; at 1.2 µM -8% | [4]; at 3.7 µM -17% | [4]; [16] -130% | [4]; at 11.0 µM -3% | [4]; at 33.0 µM 16% | [4]; at 50.0 µM 15.4% | [4]; at 100.0 µM -1% | [5]; at 1.2 µM -1% | [5]; at 3.7 µM 0% | [5]; [16] -47% | [5]; at 11.0 µM -6% | [5]; at 33.0 µM 0% | [5]; [17] -1% | [5]; at 50.0 µM 32.4% | [5]; at 100.0 µM 3% | [6]; at 1.2 µM -1% | [6]; at 3.7 µM -5% | [6]; at 11.0 µM -4% | [6]; at 33.0 µM -3% | [6]; at 100.0 µM -1% | [7]; [16] -57% | [7]; [17] 39% | [7]; at 50.0 µM -2.1% | [8]; at 1.2 µM 2% | [8]; at 3.7 µM -1% | [8]; at 11.0 µM 0% | [8]; at 33.0 µM 0% | [8]; at 100.0 µM 1% | [9]; [16] -60% | [9]; [17] -30% | [9]; at 50.0 µM -44.6% | [10]; at 1.2 µM -1% | [10]; at 3.7 µM -4% | [10]; [16] -64% | [10]; at 11.0 µM -3% | [10]; at 33.0 µM -2% | [10]; [17] 25% | [10]; at 50.0 µM 12.3% | [10]; at 100.0 µM 3% | [11]; at 1.2 µM -2% | [11]; at 3.7 µM 1% | [11]; at 11.0 µM 0% | [11]; at 33.0 µM -2% | [11]; at 100.0 µM 0% | [12]; at 1.2 µM 8% | [12]; at 3.7 µM -1% | [12]; at 11.0 µM -5% | [12]; at 33.0 µM -5% | [12]; at 100.0 µM -3% | [13]; at 1.2 µM -1% | [13]; at 3.7 µM 1% | [13]; at 11.0 µM 2% | [13]; at 33.0 µM 2% | [13]; at 100.0 µM -2% | [14]; [16] -110% | [14]; [17] 29% | [14]; at 50.0 µM -9.65% | [15]; at 1.2 µM -4% | [15]; at 3.7 µM -3% | [15]; at 11.0 µM -2% | [15]; at 33.0 µM -2% | [15]; at 100.0 µM 1%
